Source: PubChem (several laboratories)
A selection: hits, their analogues and other compounds. The true share with any hit is near 2.6%.
TAG inh = triacylglycerol accumulation inhibition. actives 0.66% (n = 230,000). inhibition, % at 12.5 µM. H9c2 cells, Nile Red lipid (TAG) fluorescence; cells loaded with 200 µM oleic acid;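 active means pattern-corrected inhibition of lipid staining of at least 50% with the nuclear-stain viability signal not falling by more than 50%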;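 further: 0% = DMSO wells and 100% = triacsin C control wells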
697 NFkB inh = lowers PMA/ionomycin-induced NF-kB signal in 697 B cells | AID 435022 | inhibition, % at 4 µM | actives 0.33% (n = 330,000) | 697 B-cell NF-kB luciferase reporter, 16 h; in the data active means inhibition above about 35%
COUP-TFII inh = NR2F2 (human) inhibition, primary screen | HEK293T NGFI-A luciferase reporter, luminescence | AID 686940 | actives 0.7% (n = 370,000) | inhibition, % at 8.6 µM;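 active means inhibition above a per-plate cutoff, mean inhibition of test wells between control levels plus 3 SD, cut at about 38% in these data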;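 further: cells cotransfected with COUP-TFII expression vector driving the NGFI-A reporter; 0% = median of COUP-TF2 test wells and 100% = reporter-only cells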
Target sequence (P24468 whole entry, looked up): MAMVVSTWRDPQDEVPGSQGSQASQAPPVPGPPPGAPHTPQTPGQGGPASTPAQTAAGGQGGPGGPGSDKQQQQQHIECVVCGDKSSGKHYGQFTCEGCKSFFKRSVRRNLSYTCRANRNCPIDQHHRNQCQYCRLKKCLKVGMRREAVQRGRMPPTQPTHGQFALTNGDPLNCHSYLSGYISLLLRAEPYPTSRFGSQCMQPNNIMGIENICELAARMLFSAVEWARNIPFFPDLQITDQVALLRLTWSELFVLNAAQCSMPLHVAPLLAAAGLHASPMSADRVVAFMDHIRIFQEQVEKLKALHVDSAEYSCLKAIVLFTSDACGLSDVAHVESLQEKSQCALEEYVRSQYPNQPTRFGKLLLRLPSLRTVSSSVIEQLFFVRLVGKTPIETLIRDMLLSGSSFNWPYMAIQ
Cardio protect = myocardial damage modulation in H9c2 cells. protection from H2O2 cell death, % at 20 µM. H9c2 cardiomyocytes, H2O2 injury protection, ATPLite, 2 h. actives 0.63% (n = 360,000);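 active means compounds giving at least 50% protection of heart cells from peroxide-induced death in the single-dose screen, raw or plate-pattern-corrected value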;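 further: 0% = DMSO wells with peroxide and 100% = DMSO wells without peroxide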
Jurkat NFkB inh = lowers PMA/ionomycin-induced NF-kB signal in Jurkat cells; PMA/ionomycin-induced NF-kB luciferase reporter, luminescence; inhibition, % at 4 µM; actives 0.53% (n = 330,000); in the data active means inhibition above about 50%
Gli-Sufu antag = Gli-Sufu pathway antagonism | actives 0.74% (n = 340,000) | AID 588413 | inhibition, % at 5 µM | Sufu-KO-LIGHT fibroblasts, Gli luciferase reporter luminescence;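 active means inhibition above about 55%, limit read from the data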;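 further: 0% = DMSO-treated cells and 100% = wells with medium but no cells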
Gli-Sufu confirm = confirmation of Gli-SUFU pathway antagonists. Sufu-KO-LIGHT cells, Gli luciferase reporter, luminescence. shares compounds with Gli-Sufu antag. actives 40% (n = 2,500). inhibition, % at 5 µM;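 active means mean inhibition at 5 µM reaching about 45%, limit read from the data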;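 further: plate controls were DMSO-treated cells for no effect and wells lacking cells for full effect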
SufuKO cytotox = counter-screen for Gli-SUFU antagonists: cytotoxicity; shares compounds with Gli-Sufu antag; Sufu-KO-LIGHT cells cytotoxicity, ATP luminescence; cytotoxicity, % at 5 µM; actives 32% (n = 2,500); AID 651994;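 active means mean cytotoxicity at 5 µM above about 25%, limit read from the data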;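 further: cells exposed to compound overnight for roughly 16 to 18 hours; plate controls were DMSO wells with cells for no effect and medium without cells for full effect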
Wnt3a counter = Wnt3a reporter inhibition counter-screen | shares compounds with Gli-Sufu antag | Wnt-LIGHT cells, Wnt3a-driven luciferase reporter, luminescence | inhibition, % at 6.25 µM | actives 20% (n = 2,500);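 active means mean inhibition above about 25%, limit read from the data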
Starred values were filed as active, the others as inactive; x = no result shown.

SMILES	TAG inh	697 NFkB inh	COUP-TFII inh	Cardio protect	Jurkat NFkB inh	Gli-Sufu antag	Gli-Sufu confirm	SufuKO cytotox	Wnt3a counter
O=C(CCc1nc2sc3c(c2c(=O)[nH]1)CCCC3)Nc1cccc(Cl)c1	0.6	-1.3	-7.3	-4.9	-2.6	70.2*	27.5	6.0	-10.8
COC(=O)[C@]12C[C@H](CC(=O)NCCC(C)C)C(=O)N(CCC3=CCCCC3)C1=C[C@H](C1CCCC1)O[C@@H]2C	x	x	-6.9	x	x	x	x	x	x
CCC(C)CCN1C(N(C)C)=NC[C@@H]1CC(C)C (stereo partly drawn)	-2.1	-14.7	1.9	-14.2	-6.2	70.7*	55.9*	15.6	18.0
Cc1ccc2c(c1)CCCN2C(=O)CCc1nc2ccccc2c(=O)[nH]1	39.6	-61.7	-17.4	76.3*	47.8	90.4*	22.0	54.6*	-11.7
Cc1cccc(C)c1NC(=O)C1CCCN1S(=O)(=O)c1cccc2cccnc12 (stereo not drawn)	x	x	-7.3	x	x	x	x	x	x
Cc1c(C(=O)OCC(=O)N2CC(=O)Nc3ccccc32)oc2ccccc12	3.3	-2.8	8.9	24.3	-11.3	94.4*	11.8	13.7	-34.8
CC(C)C(=O)NC(=S)/C=C1/N(C)c2ccccc2C1(C)C	-82.6	-12.6	10.7	-27.8	31.7	55.7*	57.4*	16.9	11.6
O=CN1CCN(C(=O)C2CCN(c3ncnc4c3sc3cccc(F)c34)CC2)CC1	x	x	0.7	x	x	x	x	x	x
CCCC[C@H](CCCc1ccc(F)cc1)CCC(=O)N(c1ccccc1)c1ccccc1	x	x	-16.0	x	x	x	x	x	x
Cc1ccc(CSCCNC(=O)CSCc2ccc([N+](=O)[O-])cc2)cc1	x	21.2	-10.8	7.3	11.7	54.6	20.6	2.4	10.0
Cc1ccc(C)c(-c2cc(C(=O)N/N=C/c3cccnc3)c3ccccc3n2)c1	-7.2	12.6	6.7	56.5*	13.9	52.2	18.9	7.4	-39.9
CN(C)S(=O)(=O)c1ccc(S(=O)(=O)N2CCCC(C(=O)NC3CCCC3)C2)cc1 (stereo not drawn)	x	-8.0	5.8	-6.2	15.6	70.5*	28.0	33.0*	3.3
O=S1(=O)CC2c3ccccc3CCN2CN1Cc1ccc(F)cc1 (stereo not drawn)	x	x	-2.2	x	x	x	x	x	x
CN(C)P(=O)(Nc1cccc2ccccc12)Nc1cccc2ccccc12	-16.5	-14.9	6.3	-22.5	6.2	51.0	29.0	16.2	-34.0
COc1ccc(/C=N\NC(=O)CN2CCN(Cc3ccccc3)CC2)cc1OCc1ccccc1	x	x	-1.2	x	x	x	x	x	x
CC(=O)c1cccc(-c2csc3ncnc(Sc4nnnn4C)c23)c1	31.3	x	-14.2	-16.6	x	x	x	x	x
CCc1ccc2c(CN3CCN(S(=O)(=O)c4ccccc4F)CC3)cc(=O)oc2c1	-10.4	13.6	18.6	-3.2	1.5	56.1*	14.4	-0.4	-14.6
c1ccc(-c2csc3nnc(SCc4ccc5c(c4)OCO5)n23)cc1	-33.6	-7.6	25.8	-7.9	0.4	52.1	10.0	5.8	4.8
COc1ccc(C(=O)CSc2nnc(-c3n[nH]c4c3CCC4)n2N)cc1OC	x	x	-131.4	x	x	x	x	x	x
COc1ccccc1CN(Cc1nc2ccccc2c(=O)[nH]1)S(=O)(=O)c1ccc(C)cc1	x	-2.4	3.1	x	-7.3	52.9	40.2	7.5	-1.9
CCCCN(CC)c1nc(-c2ccncc2)nc2ccccc12	4.2	-10.7	25.7	6.9	-2.3	10.8	x	x	x
CCOC(=O)c1sc(NC(=O)c2cc(-c3ccccc3)nc3ccccc23)c(C#N)c1C	4.5	-16.4	-5.5	-32.4	-16.2	53.0	73.8*	11.4	65.3*
Cn1c(=O)c2c(nc(NCc3ccc4c(c3)OCO4)n2Cc2ccccc2)n(C)c1=O	17.9	2.4	5.6	-33.1	10.4	63.7*	62.2*	32.1*	7.9
COC(=O)Cc1[nH]n(-c2nc3ccccc3s2)c(=O)c1C(C)=Nc1ccc(C)cc1	-5.2	14.6	6.3	-27.5	44.9	90.2*	93.6*	13.8	106.2*
N#CC1=C(N)N2C(=C(C#N)C1c1ccc(Br)cc1)Nc1ccccc12 (stereo not drawn)	x	7.5	5.6	x	-2.2	58.1*	82.7*	37.0*	66.6*
SMILES	TAG inh	697 NFkB inh	COUP-TFII inh	Cardio protect	Jurkat NFkB inh	Gli-Sufu antag	Gli-Sufu confirm	SufuKO cytotox	Wnt3a counter
CN1CCCN(C(=O)C2CCCN(C(=O)c3ccc4c(c3)NC(=O)CS4)C2)CC1 (stereo not drawn)	x	x	-10.8	x	x	x	x	x	x
O=C(Nc1ccccc1)C1=C[C@H](C2CCCCC2)C[C@H](OCCCCO)O1	x	-38.5	12.3	-0.6	-53.6	62.4*	82.3*	4.5	-45.8
Cc1nc(NC(=O)C(C)(C)C)sc1-c1nc(N)sc1-n1cc(-c2ccccc2)nn1	x	x	4.7	x	x	x	x	x	x
CCOC(=O)c1c(C)[nH]c(C(=O)COC(=O)CCSc2ccccc2)c1C	x	-38.0	-15.1	2.0	-16.3	-19.8	x	x	x
CN1/C(=C/C(=S)NC(=O)C2CCC2)C(C)(C)c2ccccc21	-22.6	3.3	-8.7	-25.7	14.7	22.0	x	x	x
CC(=O)/C=C1\N(C)c2ccc(C)cc2C1(C)C	-24.4	4.2	5.3	-14.7	14.6	61.2*	60.9*	29.1*	30.3*
CC1=CC(C)C2(COC(c3ccc[n+](C)c3)OC2)C(C)C1 (stereo not drawn)	-34.6	x	-0.3	-4.7	x	58.1*	53.0*	16.6	-3.8
Cc1cc(C)n2nc(SCC3COc4ccccc4O3)nc2n1 (stereo not drawn)	22.2	-47.6	-47.2	-0.4	-26.7	99.1*	-13.3	9.4	-81.6
CC(=O)Nc1ccc(S(=O)(=O)NCc2ccncc2)cc1	-16.1	-16.9	16.9	-21.8	8.2	55.5*	41.5	14.7	17.3
CCC(CC)CN1C(N(C)C)=NC[C@@H]1CC(C)C	-3.5	5.1	-22.1	-13.8	2.7	56.1*	50.6*	16.4	24.8
Cc1nc2ccccc2c(N)c1C(=O)/C=C/c1ccccc1	-64.0	-35.2	11.8	-18.8	13.9	61.3*	14.6	-1.5	-55.2
Cc1c(C(=O)O)sc2nc3n(c(=O)c12)CCCCC3	0.1	29.0	-18.6	6.1	-0.6	4.1	x	x	x
CCn1c2ccccc2c2cc(NC(=O)COC(=O)c3cc(F)ccc3C)ccc21	x	x	-0.2	x	x	x	x	x	x
Nc1cc2nc[nH]c2cc1N	13.2	-8.7	-16.9	-0.9	0.3	62.6*	9.3	5.0	-10.4
COC(=O)CN(C(=O)CSc1nnc(-c2cccc(OC)c2)o1)c1ccc(OC)cc1	x	-11.5	-9.9	9.1	-8.1	-6.5	x	x	x
C#CCNC(=O)CSCc1nc(-c2ccc(OCC)cc2)oc1C	x	x	5.5	x	x	x	x	x	x
COc1ccc(OCC(C)CN2CCC(C(O)(c3ccccc3)c3ccccc3)CC2)cc1 (stereo not drawn)	x	x	-2.1	x	x	x	x	x	x
